# According to PubChem BioAssay (NCATS):
# Values joined by “and” are separate entries in the source; they are usually repeats but may differ in a detail not shown here. Equal entries are not always repeated. Inconclusive results are not listed. Entries that show only a call come without a potency. Active and inactive are the calls of the source. Unless noted, calls follow the shape of the full dose curve.
# How the values were obtained:
# [1] = qHTS for Inhibitors of the Functional Ribonucleoprotein Complex (vRNP) of Lassa (LASV) Arenavirus: Viability assay - alamar blue signal for LASV Primary Screen (AID 1347083; calls by dose curve; tested in HEK293 reporter line; also: potency is read from the fitted curve at half-maximal effect; nearly all actives have a fitted effect of over 80% in size)
# [2] = molecular target: Nucleoprotein (Lymphocytic choriomeningitis virus (strain Armstrong)) (UniProt P09992); experiment: qHTS for Inhibitors of the Functional Ribonucleoprotein Complex (vRNP) of Lymphocytic Choriomeningitis Arenaviruses (LCMV): LCMV Primary Screen - GLuc reporter signal (AID 1347086); also: nearly all actives have a fitted effect of over 70% in size; also: potency is read from the fitted curve at half-maximal effect
# Chain of Nucleoprotein (Lymphocytic choriomeningitis virus (strain Armstrong)) (P09992 whole entry, looked up): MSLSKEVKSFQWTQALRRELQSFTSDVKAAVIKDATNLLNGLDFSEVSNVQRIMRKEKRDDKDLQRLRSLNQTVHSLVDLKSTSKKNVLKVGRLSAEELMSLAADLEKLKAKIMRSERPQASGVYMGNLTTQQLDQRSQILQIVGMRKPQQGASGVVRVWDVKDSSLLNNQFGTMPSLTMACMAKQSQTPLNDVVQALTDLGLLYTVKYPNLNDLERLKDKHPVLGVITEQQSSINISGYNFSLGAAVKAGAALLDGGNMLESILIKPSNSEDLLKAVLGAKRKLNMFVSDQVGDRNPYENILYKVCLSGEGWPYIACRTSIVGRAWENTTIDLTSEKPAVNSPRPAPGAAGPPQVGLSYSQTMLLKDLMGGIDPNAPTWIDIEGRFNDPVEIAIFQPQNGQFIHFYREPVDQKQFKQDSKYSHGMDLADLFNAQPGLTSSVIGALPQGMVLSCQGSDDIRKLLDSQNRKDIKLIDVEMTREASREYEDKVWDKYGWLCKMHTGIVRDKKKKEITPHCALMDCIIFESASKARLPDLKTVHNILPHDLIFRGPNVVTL
# [3] = qHTS for Inhibitors of the Functional Ribonucleoprotein Complex (vRNP) of Lassa (LASV) Arenavirus: LASV Primary Screen - GLuc reporter signal (AID 1347082; calls by dose curve; tested in HEK293 reporter line; also: series mostly up to about 57 µM; nearly all actives have a fitted effect of over 60% in size)
# [4] = qHTS for Inhibitors of the Functional Ribonucleoprotein Complex (vRNP) of Lymphocytic Choriomeningitis Arenaviruses (LCMV): Viability assay - alamar blue signal for LCMV Primary Screen (AID 1347085; calls by dose curve; tested in HEK293 reporter line; also: nearly all actives have a fitted effect of over 80% in size; also: potency is read from the fitted curve at half-maximal effect)
# [5] = qHTS of pediatric cancer cell lines to identify multiple opportunities for drug repurposing: Primary screen for TC32 cells (AID 1347089; active = well fitted cell-killing curve with a large enough effect; also: nearly all actives have a fitted effect of over 60% in size)
# How it was run: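 Luminescent CellTiter-Glo read-out of metabolically active TC32 cells after 48 h compound exposure. Primary: MIPE 11-point, 0.78 nM–46 µM; NPC 8-point, 0.59 nM–46 µM. Confirmatory: 11-point dilutions.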
structure (smiles),measurement,setting,value
CCc1c2c(nc3ccc(OC(=O)N4CCC(N5CCCCC5)CC4)cc13)-c1cc3c(c(=O)n1C2)COC(=O)[C@]3(O)CC,Potency,[1],4.32 µM (active)
same,Potency,[2],27.3 µM (active)
CC1(C)O[C@@H]2[C@@H](CO[C@@]3(COS(N)(=O)=O)OC(C)(C)O[C@@H]23)O1,Potency,[3],inactive
same,Potency,[4],inactive
same,Potency,[2],inactive
COC(=O)C1=C(C)NC(C)=C(C(=O)OCC(C)C)C1c1ccccc1[N+](=O)[O-] (centres undefined),Potency,[3],inactive
same,Potency,[4],inactive
same,Potency,[2],inactive
CN(Cc1cnc2nc(N)nc(N)c2n1)c1ccc(C(=O)N[C@@H](CCC(=O)O)C(=O)O)cc1,Potency,[3],inactive
same,Potency,[4],inactive
same,Potency,[2],inactive
CCC(=O)C(CC(C)N(C)C)(c1ccccc1)c1ccccc1 (centres undefined),Potency,[3],inactive
same,Potency,[4],inactive
same,Potency,[2],inactive
same,Potency,[5],inactive
CC(C)n1c(C=C[C@H](O)C[C@H](O)CC(=O)O)c(-c2ccc(F)cc2)c2ccccc21,Potency,[1],2.43 µM (active)
same,Potency,[4],7.69 µM (active)
same,Potency,[2],21.7 µM (active)
Nc1nc(N)c2nc(-c3ccccc3)c(N)nc2n1,Potency,[3],inactive
same,Potency,[2],inactive
Cc1ccc(S(=O)(=O)NC(=O)NN2CC3CCCC3C2)cc1 (centres undefined),Potency,[4],inactive
same,Potency,[2],inactive
O=C(C1CCCCC1)N1CC(=O)N2CCc3ccccc3C2C1 (centres undefined),Potency,[3],inactive
same,Potency,[4],inactive
same,Potency,[2],inactive
CCCC(CCC)C(=O)O,Potency,[3],inactive
same,Potency,[2],inactive
COc1cc(NCc2ccc3nc(N)nc(N)c3c2C)cc(OC)c1OC,Potency,[3],inactive
same,Potency,[2],inactive
N=C(N)c1ccc(OCCCCCOc2ccc(C(=N)N)cc2)cc1,Potency,[1],38.5 µM (active)
CCc1nn(CCCN2CCN(c3cccc(Cl)c3)CC2)c(=O)n1CCOc1ccccc1,Potency,[4],inactive
O=C1c2c(O)ccc(O)c2C(=O)c2c(NCCNCCO)ccc(NCCNCCO)c21,Potency,[1],685 nM (active) and 891 nM (active) and 1.78 µM (active)
same,Potency,[4],1.37 µM (active) and 1.26 µM (active)
same,Potency,[2],4.32 µM (active)
O=C1c2cccc3c2[C@H](CCC3)CN1[C@@H]1CN2CCC1CC2,Potency,[3],inactive
same,Potency,[4],inactive
same,Potency,[2],inactive
CC(S)C(=O)NCC(=O)O (centres undefined),Potency,[3],inactive
same,Potency,[4],inactive
same,Potency,[2],inactive
CC1=C(/C=C/C(C)=C/C=C/C(C)=C/C(=O)Nc2ccc(O)cc2)C(C)(C)CCC1,Potency,[2],8.91 µM (active)
CNS(=O)(=O)CCc1ccc2[nH]cc(C3CCN(C)CC3)c2c1,Potency,[3],inactive
same,Potency,[2],inactive
Nc1ccn([C@@H]2O[C@H](CO)[C@@H](O)C2(F)F)c(=O)n1,Potency,[3],inactive
same,Potency,[2],inactive
CC(C)c1nc(CN(C)C(=O)N[C@H](C(=O)N[C@@H](Cc2ccccc2)C[C@H](O)[C@H](Cc2ccccc2)NC(=O)OCc2cncs2)C(C)C)cs1,Potency,[3],inactive
same,Potency,[4],inactive
same,Potency,[2],inactive
Cc1cc2c(C(C)C)c(O)c(O)c(C=O)c2c(O)c1-c1c(C)cc2c(C(C)C)c(O)c(O)c(C=O)c2c1O,Potency,[1],30.6 µM (active)
same,Potency,[4],inactive
CS(=O)(=O)CCNCc1ccc(-c2ccc3ncnc(Nc4ccc(OCc5cccc(F)c5)c(Cl)c4)c3c2)o1,Potency,[1],0.432 µM (active)
same,Potency,[4],0.137 µM (active)
same,Potency,[2],0.769 µM (active)
C#C[C@]1(O)CC[C@H]2[C@@H]3CCC4=Cc5oncc5C[C@]4(C)[C@H]3CC[C@@]21C,Potency,[3],inactive
same,Potency,[4],inactive
same,Potency,[2],inactive
CC1(CN2CCC(n3c(=O)[nH]c4ccccc43)CC2)OCc2ccccc2-n2cccc21 (centres undefined),Potency,[3],inactive
same,Potency,[4],inactive
same,Potency,[2],inactive
